According to PubChem BioAssay AID602310 (National Center for Advancing Translational Sciences (NCATS), 2012):
The whole screen tested about 410,000 compounds, of which about 310 (0.076%) were called active. Inconclusive results (about 2%) are left out. Calls come from the whole dose curve; as a rule, active = well fitted curve in the direction sought with a large enough effect; inconclusive = small, poorly fitted or top-dose-only effect; inactive = flat fitted curve, though single readings scatter. The entries come from a sample that favours actives as a whole.

The compounds below were run against DNA dC->dU-editing enzyme APOBEC-3G (Homo sapiens) (UniProt Q9HC16) (assay: qHTS for Inhibitors of Vif-A3G Interactions: qHTS). Conditions: HeLa A3G-eYFP + Vif (tagged APOBEC3G with the HIV-1 protein that degrades it), YFP fluorescence, overnight; series mostly up to 46.1 µM; activity, negative = active: at the top concentration.
DNA dC->dU-editing enzyme APOBEC-3G (Homo sapiens), sequence (Q9HC16 whole entry, looked up): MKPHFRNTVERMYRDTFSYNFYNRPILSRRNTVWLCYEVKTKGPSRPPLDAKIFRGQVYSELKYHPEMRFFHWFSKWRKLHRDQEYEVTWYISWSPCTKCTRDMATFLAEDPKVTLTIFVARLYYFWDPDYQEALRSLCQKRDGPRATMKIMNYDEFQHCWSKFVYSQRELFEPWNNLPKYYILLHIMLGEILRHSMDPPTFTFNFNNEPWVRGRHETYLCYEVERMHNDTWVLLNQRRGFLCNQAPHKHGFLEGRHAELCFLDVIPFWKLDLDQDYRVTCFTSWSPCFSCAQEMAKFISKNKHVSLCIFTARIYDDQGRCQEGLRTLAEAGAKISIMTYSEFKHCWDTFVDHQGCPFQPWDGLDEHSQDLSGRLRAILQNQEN
Excerpt: The recent discovery and characterization of host restriction factors, which provide a potent defense to invading retroviruses, has provided new targets for antiviral drug development. APOBEC3G (A3G) and APOBEC3F (A3F) are potent cytidine deaminases that block HIV-1 replication; HIV-1 expresses the Vif protein, which counteracts A3G and A3F by binding to them and inducing their proteasomal degradation. The Vif-A3G and Vif-A3F interactions provide two potential targets for development of small molecules which can interfere with the ability of Vif to degrade A3G or A3F. […] To identify inhibitors that can interfere with Vif mediated degradation of A3G and A3F, we have developed Hela cell lines that stably express A3G or A3F tagged with eYFP at the C-terminal end (A3G-eYFP or A3F-eYFP, respectively) and Vif. In the absence of an inhibitor, Vif induces degradation of A3G-eYFP and A3F-eYFP, and the cells are not fluorescent. In the presence of an inhibitor, it is expected that Vif will be unable to degrade A3G-eYFP and/or A3F-eYFP, resulting in an increase in yellow fluorescence. In this assays Vif A3G was screened against the Molecular Library Small Molecule Repository (MLSMR). NIH Chemical Genomics Center [NCGC] NIH Molecular Libraries Probe Centers Network [MLPCN] MLPCN Grant: MH093245 Assay Submitter (PI): Vinay Pathak, National Cancer Institute
5 uL of 700 cells/well of A3G-YFP cells are dispensed into black, clear bottom plates. The plates are incubated overnight at 37 deg C. 23 nL of compounds are added by pintool. The plates are incubated overnight at 37 deg C and then read on the TTP Acumen (Ex 488/ Em 500-530).
% is set by controls: 0 for no effect and ±100 for the full control effect.
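Note: hits raise eYFP signal because A3G escapes Vif-driven loss; nearly all actives have a fitted effect of over 60% in size.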

SMILES	activity, negative = active
COc1ccc(S(=O)(=O)NCC(c2ccc(N(C)C)cc2)N2CCc3ccccc32)cc1OC (stereo not given)	3.67% (inactive)
Cc1cc(Cl)ccc1OCC(=O)N(Cc1ccc(N(C)C)cc1)C1CCS(=O)(=O)C1 (stereo not given)	0.29% (inactive)
OCC(O)C(O)C(O)C(O)C=Nc1ccc(/C=C/c2ccnc3ccccc23)cc1 (stereo not given)	-13.5% (inactive)
CN(C)c1ccc(/C=C2\C=Cc3ccccc32)cc1Br	-3.17% (inactive)
Brc1cccc(-c2nnn3c2nc(NC2CCCCC2)c2ccccc23)c1	5.7% (inactive)
CCN(CC)N=Nc1cccc(NC(C)=O)c1	6.85% (inactive)
Cc1cccn2c(=O)c3cc(C(=O)NC(C)c4ccccc4)c(=N)n(CCCO)c3nc12 (stereo not given)	1.93% (inactive)
CN(C)c1cccc2ccccc12	3.02% (inactive)
Clc1cccc[n+]1CCCC[n+]1ccccc1Cl	-3.41% (inactive)
CC1CC1C(=O)OCC(=O)Nc1cccc(F)c1 (stereo not given)	-0.831% (inactive)
Cc1ccc(C(=O)COC(=O)C(Cc2c[nH]c3ccccc23)NC(=O)c2ccc(Br)cc2)cc1 (stereo not given)	2.11% (inactive)
COc1ccc(-c2nc(=N)sn2-c2ccccc2)cc1	-12.4% (inactive)
O=C1NC(c2ccccc2)Oc2ccccc21 (stereo not given)	0.257% (inactive)
Cc1ccc(-c2nn3c(=O)cc(CN4CCN(S(=O)(=O)c5ccc(Cl)cc5)CC4)nc3s2)cc1	-0.363% (inactive)
O=C(CCSCc1cccc(F)c1)NCc1ccccc1	1.45% (inactive)
O=C1COc2ccc(-c3csc(-c4ccc(Cl)cc4)n3)cc2N1	-0.481% (inactive)
CCc1cccc(CC)c1NC(=O)Cn1c(=O)c(-c2cc(C)ccc2NC(C)=O)nc2ccccc21	2.05% (inactive)
Cc1c(C(=O)Nc2cccc(Cl)c2)oc2ccc(S(=O)(=O)N3CCOCC3)cc12	-4.72% (inactive)
Cc1cccc(NC(=O)c2nnn(CC(=O)Nc3ccc(C(C)C)cc3)c2N)c1C	3.32% (inactive)
COc1ccccc1/C=C/c1nc(C#N)c(NC(C)c2ccccc2)o1 (stereo not given)	0.452% (inactive)
COc1ccc(CN2CCC(=O)c3ccccc3S2(=O)=O)cc1	-0.629% (inactive)
Cc1cc(NC(=O)C2CCC(CNS(=O)(=O)c3ccc(Br)s3)CC2)ccc1Br (stereo not given)	0.952% (inactive)
CCN(CC)c1ccc(/C=C/c2c(C)cnc3ccc(C)cc23)cc1	-14.3% (inactive)
O=C(NCC(c1ccco1)S(=O)(=O)c1cccs1)c1ccc(F)cc1 (stereo not given)	-0.334% (inactive)
Cn1nnnc1SCCNCc1ccc(Cl)c(Cl)c1	-0.946% (inactive)

SMILES	activity, negative = active
Cc1ccccc1NC(=O)c1c(NC(=O)c2ccccc2F)sc2c1CCC(C)C2 (stereo not given)	2.58% (inactive)
CCC(C)NC(=O)Cn1c(=O)n(-c2ccc(Cl)cc2)c(=O)c2c3c(sc21)CCCC3 (stereo not given)	-2.77% (inactive)
CCCCOc1ccc(C(=O)N2CC(=O)Nc3ccc(Br)cc3C2c2ccc(F)cc2)cc1 (stereo not given)	-0.538% (inactive)
COc1ccc(CCNC(=O)c2ccc(CSCc3ccc(C)cc3)o2)cc1OC	4.58% (inactive)
Cc1cc(NS(=O)(=O)c2ccc3oc(=O)c4ncn(C)c4c3c2)ccc1Br	-20.5% (inactive)
CCOc1cccc(CC(=O)N2CCc3c([nH]c4ccccc34)C2c2ccc(OC)cc2)c1OCC (stereo not given)	5.45% (inactive)
Cc1c(CCO)sc[n+]1CC(=O)c1ccc2ccccc2c1	0.145% (inactive)
CNCCCOc1cc2nc(N3CCCN(C)CC3)nc(NC3CCN(C)CC3)c2cc1OC	2.66% (inactive)
CC1(C)C=Cc2c(ccc(C(=O)/C=C/c3ccccc3)c2O)O1	-4.83% (inactive)
CN(N=O)c1ccc(C=C2c3ccccc3-c3ccccc32)cc1	-1.54% (inactive)
COc1cccc(NC(=O)Cn2c(=O)cc(C)c3c(C)nn(-c4cccc(F)c4)c32)c1	0.977% (inactive)
O=C1CCC[C@@H]2C[C@@]3(C[C@@H]4CCN1[C@H]24)Nc1ccccc1NC3=NCc1ccccc1	-3.5% (inactive)
CN1CCN(/[N+]([O-])=N/Oc2ccc([N+](=O)[O-])cc2[N+](=O)[O-])CC1	-2.57% (inactive)
O=C(CSc1nc(-c2cccc(F)c2)[nH]c1-c1ccccc1)Nc1ccc2c(c1)OCO2	1.68% (inactive)
CCc1nn(CC(=O)Nc2cccc(C)c2C)c(=O)c2cc3sccc3n12	2.56% (inactive)
CC(C)(C)NC(=O)CSc1nc(-c2ccc(F)cc2)cc(C(F)(F)F)n1	1.1% (inactive)
CC(=O)c1ccc[n+](C(C)CCC(C)[n+]2cccc(C(C)=O)c2)c1 (stereo not given)	4.94% (inactive)
COc1ccc(CCN2C(=O)N(c3cccc(OC)c3)C(=O)C2CC(=O)Nc2ccccc2)cc1 (stereo not given)	3.95% (inactive)
Cc1ccc2nc(/C(C#N)=C/c3ccccc3F)[nH]c2c1	-5.05% (inactive)
O=C(Nc1cc(C(F)(F)F)ccc1Cl)c1cc2nc(-c3ccc4c(c3)OCO4)cc(C(F)(F)F)n2n1	0.316% (inactive)
Cc1nc2nc(SCC(=O)N(Cc3ccccc3)C(C)C)nn2c(C)c1Cc1ccccc1Cl	-4.58% (inactive)
CS(=O)c1ccc(/C=C2\C=Cc3ccccc32)cc1 (stereo not given)	-4.01% (inactive)
CC(C)c1ccc(NC(=O)Cn2c3ncccc3c(=O)n2-c2ccccc2)cc1	1.84% (inactive)
O=C(c1cnn2c1NC(=C1CC1)C=C2C(F)F)N1CCc2ccccc2C1	2.57% (inactive)
COc1ccc(N2CCN(c3nc(-c4ccccc4F)nc4ccccc34)CC2)cc1	1.44% (inactive)
